Only some compounds are listed: those with a hit (about 2.8% of all), similar ones and a draw of the others.
HEK293 viab – reduces viability of HEK-293 SNCA reporter cells. HEK-293-SNCA-luc viability, GF-AFC fluorescence, 24 h. Potency, µM (series often up to 57.1 µM), for inactives: at the highest dose activity change, negative = cytotoxicity, usual class: cytotoxic. actives 0.12% (n = 150,000);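 further: potency means the concentration at half of the fitted maximal effect; 0% = DMSO-treated cells and -100% = medium-only wells without cells; nearly all actives have a fitted effect of over 30% in size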
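HEK-293-SNCA-luc cells (1500/well) plated 24 h, then exposed 24 h to a dilution series; GF-AFC added 30 min at 37C, fluorescence 405/540 nm; normalised to medium-only and DMSO wells, Hill fit.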
KDM5B inh – KDM5B demethylase inhibition; Potency, µM (highest dose often 57.7 µM), actives largely listed as inhibitors; Q9UGL1; KDM5B demethylase, FDH-coupled NADH fluorescence (FDH is formaldehyde dehydrogenase); actives 2.6% (n = 220,000); further: potency means the concentration at half of the fitted maximal effect; 0% is about no effect; nearly all actives have a fitted effect of over 70% in size
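qHTS format, multiple compound concentrations. Buffer 50 mM HEPES pH 7.5/0.01% Tween-20; 200 nM KDM5BΔAP final; 10 min compound preincubation; substrate-mix levels 12.5 µM peptide, 25 µM α-KG, 0.25 mM NAD⁺; 30 min RT; ΔRFU.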
SNCA expr inhib – inhibitors of alpha-synuclein (SNCA) gene expression | HEK-293 SNCA-luciferase knock-in, luminescence, 24 h | Potency, µM (top dose mostly 57.2 µM), inactives show at the highest dose activity change, negative = inhibition, usual class: inhibitors | actives 0.17% (n = 140,000) | AID 1671194;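 further: potency means the concentration at half of the fitted maximal effect; plate controls were DMSO cells for no effect and cell-free wells for full effect; nearly all actives have a fitted effect of over 45% in size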
IP6K1 inh – blocks human inositol hexakisphosphate kinase 1. Q92551. IP6K1 kinase, ADP-Glo luminescence, 2 h; hits give low values. activity change, % (series mostly up to about 58 µM). actives 0.81% (n = 140,000). AID 1645851; in the data active means activity change below about -25%; further: on the % scale 0 is the no-effect control and ±100 the full control effect
Target sequence (Q92551 whole entry, looked up): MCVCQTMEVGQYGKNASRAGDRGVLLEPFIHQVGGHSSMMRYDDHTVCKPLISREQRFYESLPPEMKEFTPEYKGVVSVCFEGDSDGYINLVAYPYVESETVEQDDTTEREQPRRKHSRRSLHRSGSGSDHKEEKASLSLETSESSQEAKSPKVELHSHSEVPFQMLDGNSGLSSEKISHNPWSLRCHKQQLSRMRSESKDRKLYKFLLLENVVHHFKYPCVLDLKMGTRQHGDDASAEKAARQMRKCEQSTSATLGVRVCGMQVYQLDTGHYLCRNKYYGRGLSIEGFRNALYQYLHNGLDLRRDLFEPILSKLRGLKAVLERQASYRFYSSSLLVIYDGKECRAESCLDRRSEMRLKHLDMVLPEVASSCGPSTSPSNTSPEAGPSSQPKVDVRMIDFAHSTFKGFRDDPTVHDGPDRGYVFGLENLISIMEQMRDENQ
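ADP-Glo luminescence measures ADP made by human IP6K1 during a 2 h RT reaction with ATP/IP6 (mix at 1.3 mM/130 uM); top library doses 57.5 and 19.1 uM final.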
An asterisk follows results filed as active; i = inactive; ? = inconclusive; nt = no result shown; ! = not active in a repeat; [ ] = remark or other dose. Unless noted, the call rests on the fitted dose curve; in most records, active means well fitted curve in the direction sought with a large enough effect; inconclusive means small, poorly fitted or top-dose-only effect, or another doubt; inactive means no such curve, though single readings can be large; an effect the other way counts as inactive or inconclusive.

SMILES | HEK293 viab | KDM5B inh | SNCA expr inhib | IP6K1 inh
O=C(O)CSCC(=O)N[C@H]1CO[C@H]2[C@@H]1OC[C@@H]2Nc1nccc(-c2cccc(F)c2)n1 | -1% | 25µM* | -21% | 3
Cc1cn2nc(C(=O)Nc3ccc(C(=O)NCCc4cccs4)cc3)cc2c(=O)[nH]1 | -8% | 25µM* | -24% | 7
COc1ccc(C(=O)N2CCC(Oc3cccc(F)c3)C2)cn1 (configuration not stated) | ? | nt | 3% | 4
CCC(=O)OC1=C(C(C)=O)N(C(C)C)S(=O)(=O)c2ccccc21 | nt | i | nt | nt
N#Cc1cccc(-c2cn3c(n2)N(C(=O)c2ccccc2)CCC3)c1 | 1% | 20µM* | 83% | -6
Cc1ccc(CN2CCc3nc(C(=O)Nc4ccc(Cl)cc4)oc3CC2)cc1 | -4%[87.6 µM] | 35µM* | -17%[87.6 µM] | -6
Cc1cn2nc(C(=O)NC3CCCCC3)cc2c(N2CCCC2)n1 | -5% | 28µM* | -24% | -3
CSc1cccc(NC(=O)CC(C)(C(=O)O)c2ccccc2)c1 (configuration not stated) | nt | i | nt | nt
COc1ccc2c(c1)c1c(c(=O)n(Cc3ccccc3)c(=O)n1Cc1ccccc1Cl)n2C | -1% | i | 3.2µM* | -2
CN1CCN(c2cc(=O)c3ccnc(NCc4ccccc4)c3o2)CC1 | -2%[87.6 µM] | 40µM* | 25%[87.6 µM] | -15
CN(Cc1nccn1Cc1ccccc1)C(=O)c1cccc(-n2cnnc2)c1 | -2% | i | -8% | -3
COc1cc(OC)cc(C(=O)Nc2ccc(NS(=O)(=O)c3ccc4c(c3)OCCCO4)cc2)c1 | nt | i | nt | nt
Cc1noc(C)c1CC(=O)N1CCCC2(C1)Nc1cccnc1NC2=NCc1ccccc1 (configuration not stated) | 3% | 28µM* | 3% | 12
CCOc1ccc(OCC)c(-c2nc3ccc(-c4ccc(OC)c(OC)c4OC)cc3o2)c1 | -3% | i | 26% | -11
COc1cc(F)ccc1-c1ccnc2nc(C3CCCCC3)nn12 | -8% | 28µM* | 9% | -1
CCc1c(C)cc(C(=O)N[C@@H]2[C@@H](Cc3ccccc3)[C@H]3OCC[C@@H]23)c(=O)n1C | -4% | 28µM* | 6% | 11
CCOc1ccc(S(=O)(=O)N2CCC3(CC2)CN(C)CC3COC)cc1 (configuration not stated) | 6% | ? | 8% | 8
CCOc1ccc(NC(=O)C(Cc2ccccc2OC)c2nn[nH]n2)cc1 (configuration not stated) | nt | i | nt | nt
O=C(NC1CCOCC1)c1cc(-c2ccccc2F)cc2c1OCCN2Cc1cccnc1 | -12% | 22µM* | -7% | -12
COc1ccc(NC(=O)c2cc3n(n2)CC(c2ccc(Br)cc2)OC3)cc1OC (configuration not stated) | ? | ? | -28% | 1
CCc1noc(-c2ccn3c(CNC(=O)Cc4ccc(C)cc4)nnc3c2)n1 | 2% | 28µM* | -4% | 0
COc1cccc(CN2CCNc3cnc(-c4ccccc4)cc3C2)c1 | -8%[87.6 µM] | 35µM* | 14%[87.6 µM] | -14
Cc1ccccc1C(=O)N1CCCC2(C1)Nc1cccnc1NC2=NC1CCCC1 (configuration not stated) | -19% | 16µM* | 1% | 10
Cc1ccc(C(=O)N2CCC(CCC(=O)N3CCN(c4ccccn4)CC3)CC2)cc1 | -1% | 28µM* | 77% | 22
CN(C)c1ccc(NC(=O)c2ccc(C(C)(C)C)cc2)cc1 | nt | i | nt | nt
SMILES | HEK293 viab | KDM5B inh | SNCA expr inhib | IP6K1 inh
COC(=O)[C@@H]1Cc2c([nH]c3ccccc23)[C@H]2C[C@@H](NCc3cccnc3)C[C@@H](c3ccc(F)cc3)N21 | 0% | ? | -11% | -7
Cn1cnc(S(=O)(=O)NCC2Cn3cccc3CN2Cc2ccccc2)c1 (configuration not stated) | 6% | 28µM* | -16% | -3
CC(Sc1ncnc2nc[nH]c12)C(=O)Nc1cccc2ccccc12 (configuration not stated) | nt | i | nt | nt
COc1cccc(-c2ccnc3nc(C4CCC4)nn23)c1 | 2% | 28µM* | 2% | -10
COc1cccc(CNC(=O)[C@@H]2C[C@@H](O)CN2C2CCN(C(=O)c3ccccn3)CC2)c1 | 11% | i | 15% | 15
CCNc1ncnc2sc3c(c12)CCN(Cc1ccc[nH]1)C3 | -21% | 28µM* | ? | -3
CCC(=O)N1N=C(c2cccc(NS(C)(=O)=O)c2)CC1c1ccc2nccnc2c1 (configuration not stated) | nt | i | nt | nt
COc1ccc2cc(CN3CCC(OC)CC3)c(-c3cccc(C)c3)nc2c1 | -19% | 25µM* | -1% | 13
CCn1c(CO)nnc1C1CC(NC(=O)c2cnn3cc(C)cnc23)C1 (configuration not stated) | -1% | 28µM*! | 48% | 13
Cc1ccc(C(=O)N2CCCn3cc(-c4ccccc4)nc32)cn1 | -22% | ? | 92% | -5
Cc1nc2c(c(-c3ccc(O)cc3)n1)CN(Cc1cccc3ccccc13)CCC2 | -16% | i | -10% | -3
Cc1ccccc1NC(=O)CCc1ccnc(N2CCCC2)c1 | 0% | 28µM* | 22% | 8
CC(C)(C)c1nc(C(=O)N2CCCC2)n2ccncc12 | -8%[87.6 µM] | 100µM* | 7%[87.6 µM] | -8
COc1cc(-c2nccc3c(=O)cc(N4CCOCC4)oc23)ccn1 | -6%[87.6 µM] | 25µM* | 7%[87.6 µM] | -24
CC(NC(=O)COc1ccccc1)C(=O)N1CCN(c2ccc(F)cc2)CC1 (configuration not stated) | nt | i | nt | nt
O=C(Nc1ccccc1)c1nc2c(o1)CCN(Cc1ccc(O)cc1)CC2 | -2%[87.6 µM] | i | -22%[87.6 µM] | 17
Fc1ccccc1CNc1cc(Cl)nc2ccnn12 | 12%[87.6 µM] | i | -13%[87.6 µM] | 9
COCCNC(=O)c1ccc2c(c1)N(C)C(CC(=O)NCCO)CO2 (configuration not stated) | 5% | 28µM* | 5% | 2
COc1cc(C(=O)Nc2nc3c(s2)C[C@]2(C)CC[C@@H]4[C@H](OC(=O)[C@H]4C)[C@H]2[C@@H]3C)cc(OC)c1OC | -4% | 28µM* | 20% | -5
OCC1CN(c2ncccn2)CC12CCN(Cc1c[nH]c3ccccc13)CC2 (configuration not stated) | 2% | ? | 13% | 18
O=C(c1ccoc1)N1CCN(c2nnc3ccccn23)CC1 | 7% | 32µM* | -1% | 17
COCCN1Cc2ccc(NCc3ccccc3)nc2C(C)(C(=O)Nc2ccc(F)cc2)C1 (configuration not stated) | -21% | ? | ? | 8
O=c1cc(-c2cccnc2)oc2c(-c3ccc(O)c(F)c3)nccc12 | 0%[87.6 µM] | i | 31%[87.6 µM] | -14
COc1ccc(S(=O)(=O)NCC2CCCN(Cc3ccc(-c4ccco4)cc3)C2)cc1 (configuration not stated) | 0% | 28µM* | 19% | -5
O=S(=O)(N[C@H]1CO[C@H]2[C@@H]1OC[C@@H]2Nc1nccc(-c2cccs2)n1)c1cccs1 | -11% | 22µM* | -17% | 3
COCCNc1ncccc1-c1noc([C@@H]2CCCN2C2CCC2)n1 | 0%[87.6 µM] | 32µM* | -23%[87.6 µM] | -12
O=C(N[C@H]1CO[C@H]2[C@@H]1OC[C@@H]2Nc1nccc(-c2ccc(-c3ccccc3)cc2)n1)c1ccccc1 | -23% | ? | -19% | -2
COc1cc(OC)cc(C(=O)N2CCC3(CC2)N=C(c2ccc(Cl)cc2)NO3)c1 | -1% | ? | -14% | -12

Screening data: PubChem BioAssay, National Center for Advancing Translational Sciences (NCATS)
